For 28 molecules, max response results are on record in PubChem BioAssay (NCATS).

The structures appear in SMILES notation. Inconclusive results are not listed. A number with no mark means an inactive call. Calls come from the whole dose curve; as a rule, active = well fitted inhibition curve with a large enough effect; inconclusive = small, poorly fitted or top-dose-only effect; inactive = flat fitted curve, though single readings scatter.
% is set by controls: 0 for no effect and ±100 for the full control effect.

For the experiment, the system named is HaCat. Description: Cytotoxic Profiling of Annotated Libraries Using Quantitative High-Throughput Screening (AID 1296008). Note: nearly all actives have a fitted effect of over 60% in size. The note with it: Five cell lines viability, CellTiter-Glo ATP luminescence, 48-72 h; max response: stronger effect = lower value. An outline of the steps:
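Compounds were pin-transferred onto cells and incubated 48 or 72 hr at 37 degree Celsius, 95% humidity. CellTiter-Glo was added, plates sat 10 min at room temperature, then ATP-coupled luminescence was imaged as the viability read-out.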
With `C=C(COC(=O)C(O)C(O)CN)C12OC1C1(C)C(=CC2=O)C(O)C(O)CC1C` (stereo not drawn), the max response is 0.561%.

In the case of `COc1cc(-c2nc(N[C@H](CO)Cc3ccccc3)ccc2C(=O)NCCOc2ccccc2)cc(OC)c1OC`, the max response is -1.78%.

On to `Cc1cccc(-c2[nH]ncc2-c2ccc(F)c(-c3cnn(CCO)c3)c2)n1`, for which the max response is 3.16%.

With `CC1(C)CC[C@]2(C(=O)O)CC[C@]3(C)C(=CCC4[C@@]5(C)C[C@@H](O)[C@H](O)C(CO)(CO)C5CC[C@]43C)C2[C@@H]1O` (stereo partly drawn), the max response was -58.7%.

In the case of `O=C(NC1CCC1)c1ccc(C#Cc2cccc(F)c2)nc1`, the max response is -7.87%.

On to `Nc1nc2c(cnn2CCCc2ccc(O)cc2)c2nc(-c3ccco3)nn12`, for which the max response was -2.77%.

For the molecule `CC(=O)O[C@@H]1C[C@]2(C)[C@@]3(CCC4[C@@]5(C)CC[C@H](O[C@@H]6O[C@H](C(=O)O)[C@@H](O)[C@H](OC7OC(CO)C(O)C(O)[C@H]7O[C@@H]7O[C@@H](C)[C@H](O)[C@@H](O)[C@H]7O[C@@H]7OC[C@](O)(CO)[C@H]7O)[C@H]6OC6OC(CO)C(O)C(O)C6O)C(C)(C)C5CC[C@]42C)OC[C@@]12CCC(C)(C)CC23` (stereo partly drawn), the max response was 0.508%.

For the molecule `CC(C)(CNC(=O)c1cccc(-c2noc(C(F)(F)F)n2)c1)c1coc(-c2ccccc2)n1`, the max response was -1.63%.

For `O=C1COc2nccc(-c3ccccc3F)c2CN1Cc1cc(C(F)(F)F)cc(C(F)(F)F)c1`, the max response was -0.797%.

`O=C(NC[C@H](O)CN1CCc2ccccc2C1)c1ccnc(NC2CCC2)c1`: the max response was -27.8%.

On to `O=C(O)c1cccc(-c2ccc(-c3cn(C(=O)N4CCCCC4Cc4ccccc4)nn3)cc2)c1` (stereo not drawn), for which the max response is -16.1%.

Regarding `CC(=O)[C@H]1CC[C@H]2[C@@H]3CC=C4C[C@@H](OS(=O)(=O)O)CC[C@]4(C)[C@H]3CC[C@]12C`, the max response was 1.57%.

Take `O=C(NCC1(N2CCN(c3ccccc3)CC2)CCOCC1)c1cccnc1Sc1ccccc1`: the max response was -2.8%.

In the case of `C[C@@H]1C[C@H](C)CN(CCC(=O)Nc2ccc(Br)cc2)C1`, the max response was -4.42%.

`C[C@@H]1C[C@H]2O[C@@]3(O[C@@H]2C(C)(C)O)C(O)[C@@]2(C)C4CCC5C(C)(C)[C@@H](O[C@H]6OC[C@H](O)[C@@H](O)[C@@H]6O)CC[C@@]56C[C@@]46CC[C@]2(C)C13` (stereo partly drawn): the max response was -16.2%.

For the molecule `COc1ccc(N2CCN(C(=O)c3cc4c(s3)-c3ccccc3S(=O)(=O)C4)CC2)cc1`, the max response was 2.45%.

Turning to `CCOc1ccc(Cc2nc(-c3c(C)nc4ccccn34)cs2)cc1`, the max response is -17.5%.

Turning to `CCC[C@H](N[C@H]1CCc2cc(F)cc(F)c2C1)C(=O)Nc1cn(C(C)(C)CNCC(C)(C)C)cn1`, the max response was -2.54%.

In the case of `CCC(C)C(=O)O[C@H]1[C@@H](OC(=O)c2ccoc2)C[C@](C)(O)[C@]23OC(C)(C)[C@H](C[C@H](OC(=O)c4ccoc4)[C@]12COC(C)=O)[C@H]3OC(C)=O` (stereo partly drawn), the max response was -1.74%.

Regarding `COC1CC(=O)C23C(=O)NC(CC(C)C)C2C(C)C(C)=CC3/C=C(\C)CCCC1O` (stereo not drawn), the max response was 3.61%.

Take `COc1c2c(nc3occc13)C(CC=C(C)C)(OC)C(O)CC2` (stereo not drawn): the max response was -1.05%.

Regarding `O=c1[nH]cnc2c([C@@H]3N[C@H](CO)[C@@H](O)[C@H]3O)c[nH]c12`, the max response was -34.4%.

On to `O=C(COc1ccc(C(=O)c2ccccc2)cc1)NC1CCN(Cc2ccccc2)CC1`, for which the max response was -11.4%.

`CC1OC(OC2C(O)COC(O[C@@H]3[C@@H](O)[C@@H](O)[C@H](OC4C(OC(=O)[C@]56CCC(C)(C)CC5C5=CCC7[C@@]8(C)C[C@H](O)[C@H](OC9OC(CO)C(O)C(O)C9O)[C@@](C)(CO)C8[C@H](O)C[C@@]7(C)[C@]5(C)CC6)OCC(O)C4O)O[C@H]3C)C2O)C(O)C(O)C1O` (stereo partly drawn): the max response is 0.653%.

Turning to `COc1cc(N(C)CCN(C)C)c(N)cc1Nc1nccc(-c2cn(C)c3ccccc23)n1`, the max response is -1.2%.

Regarding `C[C@@]12C(=O)N(c3ccc(C(=O)Nc4cccc5cccnc45)cc3)C(=O)[C@@H]1[C@@H]1C=C[C@H]2C1`, the max response is -0.616%.

`Cc1ccc(N2CCN(CCC3NC(=O)c4ccccc43)CC2)cc1C` (stereo not drawn): the max response is -0.27%.

Turning to `C=C1C(=O)OC[C@@H]1C/C=C(\C)CC1CC(C)C(=O)O1` (stereo partly drawn), the max response is 2.44%.
